# Potency and affinity values are given separately. More than one record can exist for a structure, and the calls need not agree. A number with no mark means an inactive call. Active and inactive are the calls of the source.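 The calls were made as follows: active = EC50 of 10 µM or lower; inactive = EC50 above 10 µM or not measured.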
# Experiment: optical interference in Abeta FP readout, dose response, artefact control for IDE activator project, biochemical, fluorescence polarization (AID 588442)
# Settings: FP artifact counterscreen, fluorescein-Abeta, no enzyme activity
row,SMILES,EC50
1,C[n+]1c2cc(N)ccc2cc2ccc(N)cc21,0.576 µM (active)
2,C#CCOCCOCCOCCNc1nc(N2CCN(C(=O)CCCCCCCCCCNC(=O)Cn3cc(C[C@@H](C)O)nn3)CC2)nc(N2CCN(C(=O)CCCCCCCCCCNC(=O)[C@H](CCCN=C(N)N)n3cc(C[C@@H](C)CC)nn3)CC2)n1,> 55.9 µM
3,C#CCOCCOCCOCCNc1nc(N2CCN(C(=O)CCCCCCCCCCNC(=O)[C@H](CO)n3cc(CCCSC)nn3)CC2)nc(N2CCN(C(=O)CCCCCCCCCCNC(=O)[C@H](CCCCN)n3cc(CCO)nn3)CC2)n1,> 55.9 µM
4,C#CCOCCOCCOCCNc1nc(N2CCN(C(=O)CCCCCCCCCCNC(=O)[C@H](CCCCN)n3cc(CCO)nn3)CC2)nc(N2CCN(C(=O)CCCCCCCCCCNC(=O)[C@H](CCCN=C(N)N)n3cc(C[C@@H](C)CC)nn3)CC2)n1,> 55.9 µM
5,C#CCOCCOCCOCCNc1nc(N2CCN(C(=O)CCCCCCCCCCNC(=O)[C@@H](CCSC)n3cc(CCO)nn3)CC2)nc(N2CCN(C(=O)CCCCCCCCCCNC(=O)[C@H](CO)n3cc(CCCCCN)nn3)CC2)n1,> 56 µM
6,C#CCOCCOCCOCCNc1nc(N2CCN(C(=O)CCCCCCCCCCNC(=O)[C@H]([C@@H](C)CC)n3cc(CCCCN=C(N)N)nn3)CC2)nc(N2CCN(C(=O)CCCCCCCCCCNC(=O)[C@@H]([C@H](C)O)n3cc(C)nn3)CC2)n1,> 54.7 µM
7,C#CCOCCOCCOCCNc1nc(N2CCN(C(=O)CCCCCCCCCCNC(=O)Cn3cc(CCCCCN)nn3)CC2)nc(N2CCN(C(=O)CCCCCCCCCCNC(=O)[C@H]([C@@H](C)CC)n3cc(CCCCCN)nn3)CC2)n1,> 55.9 µM

# From PubChem BioAssay AID588442 (The Scripps Research Institute Molecular Screening Center, 2011)
